The full ranking holds about 68,000 sequences; the median of “fluorescence intensity (a.u.)” is about 9,100, and the highest 2% start at about 16,000. The list comes from a sample in which the highest values are over-represented; it also holds similar and randomly drawn sequences.

48 sequences from paper PMC7819943, “Rice protein-binding microarrays: a tool to detect cis-acting elements near promoter regions in rice” can be followed below.

Sequence of OsWRKY34 (Q0JBA9 entry or part of it): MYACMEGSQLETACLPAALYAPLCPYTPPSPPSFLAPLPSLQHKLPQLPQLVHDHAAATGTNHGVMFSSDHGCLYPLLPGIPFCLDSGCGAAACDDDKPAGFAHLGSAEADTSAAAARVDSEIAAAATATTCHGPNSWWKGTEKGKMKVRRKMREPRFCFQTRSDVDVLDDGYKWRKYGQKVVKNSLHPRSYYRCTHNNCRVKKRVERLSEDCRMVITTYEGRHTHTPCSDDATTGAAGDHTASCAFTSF

The assay concerns the target OsWRKY34 (Oryza sativa, UniProt Q0JBA9 1-250). The assay is described as follows: protein-binding microarray (RPBM); PBS, 2% BSA, 51.3 ng/ul salmon testes DNA, 50 uM zinc acetate, 200 nM TF, 25 C, 1 h; high values mean tight binding. To be noted: protein: recombinant; tags: N-terminal polyhistidine and DsRed monomer fusion (pET32a); label: CyDye5-dUTP incorporated in the synthesized complementary strand; 3' TTTTT single-stranded linker to array surface; dsDNA, one strand shown. In outline:
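The binding signal is fluorescence intensity per array feature (arbitrary units). Readings came from an Axon 4000B scanner after a washed, 2% BSA-blocked, double-stranded custom Agilent array had been incubated for 1 h at 25 °C with 200 nM protein and 50 µM zinc acetate. The protein was a Ni–NTA-purified transcription factor fused N-terminally to polyhistidine and DsRed, expressed in E. coli BL21-CodonPlus.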
As to “GCGGAGGTGGTGGTGGCCTTGGAGGAGGTGGCGGCGGAGGCGGAGTCACCTAGTGCAG”, the binding signal was 14300 fluorescence intensity (a.u.). “TCATCTGCTCCAAATTAAGCATTGCATCATCTACTCTGCCCGGAGTCACCTAGTGCAG”: the binding signal was 8390 fluorescence intensity (a.u.). Under “GTTTTTTTTTTTTGGCGCAGGGAGTGGTGGCGTGGTGTGTCGGAGTCACCTAGTGCAG” stands 8170 fluorescence intensity (a.u.); under “GGATTCGGAGGCGGGTGGGAGTGGGAGAGTGAGAGGGGCTCGGAGTCACCTAGTGCAG”, 16200 fluorescence intensity (a.u.); under “GCGGAATGGGCGGCGGTGGAGGTGGCGGGTTTGGAGGCGGCGGAGTCACCTAGTGCAG”, 16700 fluorescence intensity (a.u.). For “TGATTTTTTGACAAACATTTGACCTTTCGTCTTATTTAAACGGAGTCACCTAGTGCAG”, the binding signal was 8620 fluorescence intensity (a.u.). Take “GAATTCATACTTTTTCCTATATTTATCTTTGGCCTTAATCCGGAGTCACCTAGTGCAG”: the binding signal was 8560 fluorescence intensity (a.u.).

As to “ACTTTAGTTTTTTTCCGTTGCAGCACACGGTTTTTTTTAACGGAGTCACCTAGTGCAG”, the binding signal was 9170 fluorescence intensity (a.u.). For the sequence “TATTTCGATTTGATGGCTTCCTGTTGCTTTTCCTGTTAATCGGAGTCACCTAGTGCAG”, the binding signal is 14000 fluorescence intensity (a.u.).

For “GCCCGGCCCAGTAGATACCACCACCTCACACTCCATTCGCCGGAGTCACCTAGTGCAG”, the binding signal was 9860 fluorescence intensity (a.u.). Consider “TTCCTCCGTTTTTTTTATTCCTGCAACTAAAAGGTATTCTCGGAGTCACCTAGTGCAG”, for which the binding signal is 8860 fluorescence intensity (a.u.). Under “GAGTGGTGGAGGGTTGTGATTGGATGAGTAGTGGAGGTAGCGGAGTCACCTAGTGCAG” stands 8760 fluorescence intensity (a.u.); under “GCTCTATCTTTACTCGCCATTTAATCGTTGCCTCGCGCTCCGGAGTCACCTAGTGCAG”, 16900 fluorescence intensity (a.u.). Turning to “GCATTAGAACGAGCGCACCCACTTTCAGTTCTCAAATTATCGGAGTCACCTAGTGCAG”, the binding signal is 8670 fluorescence intensity (a.u.). Turning to “GTTGCATTTGCCGCTGCGACACGGACCCCGCCTTAATAACCGGAGTCACCTAGTGCAG”, the binding signal was 9020 fluorescence intensity (a.u.). For “TGTTGTTATGTTTTTGTCATGATCTCACAAGCAATGTACACGGAGTCACCTAGTGCAG”, the binding signal is 11000 fluorescence intensity (a.u.). For “GGCTTTTATGGGGCGGGCTTTCTTTGGTCAATGGTCACTACGGAGTCACCTAGTGCAG”, the binding signal was 32200 fluorescence intensity (a.u.). In the case of “GTTTTTCATATTTGACGATCAAACGGTGGTTTTAAAACTTCGGAGTCACCTAGTGCAG”, the binding signal was 8140 fluorescence intensity (a.u.). For “TCCTCATGCCTCTTTTTCCTCCTCCTTCCTTCTCTCATTCCGGAGTCACCTAGTGCAG”, the binding signal is 10200 fluorescence intensity (a.u.). For “ATCCTGCGATTCCACCATATCCAATCCTCGTATCTTGGGTCGGAGTCACCTAGTGCAG”, the binding signal was 8310 fluorescence intensity (a.u.). As to “ATTTTTTAAGTGTACGTTGTTGTTGACTTTTTTTATTAACCGGAGTCACCTAGTGCAG”, the binding signal is 14400 fluorescence intensity (a.u.). Consider “CATCCGGCCATGGTGATGACCGGCGGCGATGATCAGCAGCCGGAGTCACCTAGTGCAG”, for which the binding signal is 48200 fluorescence intensity (a.u.).

As for “TTCTTTTCGCTAGTGATGTCTAGCGTTTCTTTTGACAAATCGGAGTCACCTAGTGCAG”, the binding signal is 8560 fluorescence intensity (a.u.). For “CTCGAGCGGCGGTGGGGATGGGGATGGGGCGGCGGCGACGCGGAGTCACCTAGTGCAG”, the binding signal was 17000 fluorescence intensity (a.u.). On to “ATGAATTAGGTGTGGTTCTCTTTAATCTGTTATTAGTCATCGGAGTCACCTAGTGCAG”, for which the binding signal is 11000 fluorescence intensity (a.u.). With “GAGGAGGTGGTGGCGCGGCGTTCTTGGGGCTGGAGAGGGTCGGAGTCACCTAGTGCAG”, the binding signal is 8790 fluorescence intensity (a.u.). As for “ACTCACTTCAAAATTTTCACATCCTCTCTCATCATTTTTTCGGAGTCACCTAGTGCAG”, the binding signal was 11100 fluorescence intensity (a.u.).

In the case of “ATTGTGGACTGTTTGACCTCCAGTTTGGACTGTAGGAATTCGGAGTCACCTAGTGCAG”, the binding signal is 8060 fluorescence intensity (a.u.).

With “GTTGACCGTTGACCTTTTTGTGGGTCAACTCAATCAAGACCGGAGTCACCTAGTGCAG”, the binding signal was 16600 fluorescence intensity (a.u.). As for “GCAACGGGGAGGTGGGCGGAGGTGCGGCGCGGCGGCGGGCCGGAGTCACCTAGTGCAG”, the binding signal was 10300 fluorescence intensity (a.u.). As to “CGGGGTTCTTGTGTTTATTGTTAAGATCCGGTTTGCTGAACGGAGTCACCTAGTGCAG”, the binding signal was 21900 fluorescence intensity (a.u.). In the case of “GTTAGCTTCTACATTTCTCGTTTCTGCTGAAAATAGTGGACGGAGTCACCTAGTGCAG”, the binding signal was 9540 fluorescence intensity (a.u.). In the case of “CACCTCACCCTCACCCGCACACGCCGACACCCCGACGCGTCGGAGTCACCTAGTGCAG”, the binding signal is 9390 fluorescence intensity (a.u.). As to “GTCTCATGTCACACTCACGTAGCTATATTTTTTATATTATCGGAGTCACCTAGTGCAG”, the binding signal was 9120 fluorescence intensity (a.u.). As to “ACTATTACTACCTCAGTTTTGAAATGTATGACGTTGACTTCGGAGTCACCTAGTGCAG”, the binding signal was 11000 fluorescence intensity (a.u.).

On to “AACGTGGAAGTGGATTGGGTGGTGGGTGGGGATCCACCTACGGAGTCACCTAGTGCAG”, for which the binding signal was 22100 fluorescence intensity (a.u.). As to “AGGTGAGGTGGAGGAGGAGGAGGAGGAGGAGATCGGGATGCGGAGTCACCTAGTGCAG”, the binding signal was 8790 fluorescence intensity (a.u.). For “GTGATGTTCATGCGACAATGTGTTTCTTCCTGGACATATTCGGAGTCACCTAGTGCAG”, the binding signal is 8050 fluorescence intensity (a.u.). The same measure for “TATTTTCGTCCGGTTTTTTCCACTCACCAGTCACCACCCCCGGAGTCACCTAGTGCAG”: 8490 fluorescence intensity (a.u.); for “TGGGTCTCTTGGGGTCGGTGGGGCGGTCGTCGTCCGTGCCCGGAGTCACCTAGTGCAG”: 11400 fluorescence intensity (a.u.). Take “GATTGGGTTGTTTGCGGGGCTAAGTTCCTAATTTTAATGACGGAGTCACCTAGTGCAG”: the binding signal is 11500 fluorescence intensity (a.u.). For the sequence “GGTGGTTGGGTACTTGGGTTGGGTTTGGGTTTTTAGGTTTCGGAGTCACCTAGTGCAG”, the binding signal is 29100 fluorescence intensity (a.u.). Under “CCTGTTGCTGCTCTGTGCCTCTGCTCTGCTCCTTGACTTCCGGAGTCACCTAGTGCAG” stands 11300 fluorescence intensity (a.u.); under “AAATATGGTGGGCCCCACATGGCTGCGCCTCAAGCTTCTCCGGAGTCACCTAGTGCAG”, 9100 fluorescence intensity (a.u.); under “GGTTTTGCAGGGCGAGGAGGGAGGGGAGGAGGGAAGGATGCGGAGTCACCTAGTGCAG”, 15900 fluorescence intensity (a.u.). Regarding “GGGCCTATAACTGTAGTTCCATCACGTCTCTCTGTACGTTCGGAGTCACCTAGTGCAG”, the binding signal is 8820 fluorescence intensity (a.u.). For “TGTTTTTTCCTTTTTTTTTCTTTTCTTTTTCTCTCTTCCCCGGAGTCACCTAGTGCAG”, the binding signal is 8200 fluorescence intensity (a.u.). The same measure for “ATGGTGGGTCTTTTGCTTCTATCTTCTTCTATGCATGAAACGGAGTCACCTAGTGCAG”: 10400 fluorescence intensity (a.u.).
